Records with an inconclusive call do not appear. A call without a number means that no potency is given here. Calls of active or inactive are those of the source. The call rests on the fitted dose curve; in most records, active means well fitted inhibition curve with a large enough effect; inconclusive means small, poorly fitted or top-dose-only effect; inactive means flat fitted curve, though single readings scatter.

The target of the assay is Aldehyde dehydrogenase, mitochondrial (Homo sapiens) (UniProt P05091). In words: qHTS for Inhibitors of the Aldehyde Dehydrogenase Family (ALDH2) Primary screen (AID 2061308). Further: nearly all actives have a fitted effect of over 55% in size. Particulars: ALDH2 enzyme inhibition qHTS, 1536-well; series mostly up to 56 µM. On the technique in general: In qHTS, concentration-response curves come from the screen itself.
As for `COCCCc1cc(F)c(S(=O)(=O)N2CCN(S(=O)(=O)c3ccc4c(c3)OCCO4)CC2)cc1F`, the Potency result is “inactive”.
In the case of `Cc1cccc(CNc2ncnc3ccc(-c4cccc(Cl)c4)cc23)c1`, the Potency result was “inactive”.
On to `O=S(=O)(c1ccc2ccccc2c1)N1CCN(S(=O)(=O)c2c(F)cccc2F)CC1`, for which the Potency entry is “inactive”.
Regarding `Cc1ccc(C[C@H](C(=O)O)N2C(=O)c3ccc(C(=O)O)cc3C2=O)cc1`, the Potency entry is “inactive”.
With `S=C(NCCCc1cnc[nH]1)NCCCN(Cc1ccc(Cl)cc1)c1ccc(Br)cn1`, the Potency result was “inactive”.
Under `Cc1ccccc1S(=O)(=O)Nc1cnccc1C(=O)Nc1nc(-c2ccccc2)cs1` stands “inactive”; under `Cc1cc(OCCCSc2nc(-c3ccc(C(C)(C)C)cc3)nc3cc(=O)[nH]n23)ccc1Cl`, “inactive”; under `Cc1cccc(-n2cnc3cc(C(=O)N4CCC(C#N)CC4)ccc32)c1`, “inactive”.
Consider `COc1ccc(C(=O)Nc2ccc(-c3nc4ccccc4[nH]3)cc2)cc1F`, for which the Potency result was “inactive”.
The value for `Cc1ccc(S(=O)(=O)Nc2cc3c(cc2C(=O)Nc2nc(-c4ccccc4)cs2)OCO3)cc1` was “inactive”; that for `O=C(c1ccc2c(c1)ncn2-c1ccccc1)N1CCCCC1` was “inactive”; that for `CCOc1ccc(CCNC(=O)c2cccc(C(=O)c3ccccc3)c2)cc1OCC` was “inactive”.
Under `N#Cc1nc(Nc2ccc(Br)cc2)nc(NC2CCCC2)n1` stands “inactive”.
As for `CC(C)CN1CCN(C(=O)COC(=O)c2ccc(S(C)(=O)=O)c([N+](=O)[O-])c2)CC1`, the Potency entry was “inactive”.
Take `Cc1ccc(OCCn2c(CCNC(=O)CCc3ccccc3Br)nc3ccccc32)cc1`: the Potency result is “inactive”.
Under `CN(C)[S+](=O)([O-])c1ccc(-c2ccc(=O)n(CC(=O)NCCc3ccccc3)n2)cc1` stands “inactive”.
With `Cc1ccc(OCCn2c(CCNC(=O)C3CCN(C(=O)OC(C)(C)C)CC3)nc3ccccc32)cc1`, the Potency entry was “inactive”.
Under `NC(=O)C1CCN(c2nc(-c3ccccc3F)cs2)CC1` stands “inactive”; under `O=C(Nc1ccc(Cl)nc1)Nc1nnc(-c2ccncc2)s1`, “inactive”; under `Cn1cnc(S(=O)(=O)Nc2cnccc2C(=O)Nc2nc(-c3ccccc3)cs2)c1`, “inactive”.
Under `COc1cc(O)c(C(CC(=O)N2CCCC(C)C2)c2ccc(OC)c(OC)c2)c(OC)c1` (stereo not given) stands “inactive”.
Turning to `Cc1nc(NC2CCCCC2)c2nc(-c3ccccc3)n(CCCN3CCCCC3C)c2n1` (stereo not given), the Potency result is “inactive”.
As to `Cc1cccc(-n2cnc3cc(C(=O)NC(C)(C)C)ccc32)c1`, the Potency entry was “inactive”.
For the compound `Cc1ccc(S(=O)(=O)N(C)c2ccccc2C(=O)Nc2nc(-c3ccccc3)cs2)cc1`, the Potency entry was “inactive”.
Take `COc1ccccc1CNC(=O)Nc1nnc(-c2ccncc2)s1`: the Potency entry is “inactive”.
For the compound `COc1ccc(-c2ccc(NC(=O)c3cccs3)cn2)cc1`, the Potency entry is “inactive”.
Consider `O=C(NCCc1nc2ccccc2[nH]1)C1CCCCC1`, for which the Potency entry was “inactive”.
`O=S(=O)(c1ccc(Cl)cc1)N1CCN(S(=O)(=O)c2ccc3c(c2)OCCO3)CC1`: the Potency entry is “inactive”.
Consider `O=c1c2[nH]c3cc(Br)sc3c2cnn1Cc1ccccc1F`, for which the Potency entry was “inactive”.
As for `COc1cc(O)c(C(CC(=O)N2CCC(Cc3ccccc3)CC2)c2ccc(OC)c(OC)c2)c(OC)c1` (stereo not given), the Potency result was “inactive”.
As to `Cc1ccc(S(=O)(=O)Nc2cc(C)ccc2C(=O)Nc2nc(-c3ccccc3)cs2)cc1`, the Potency entry is “inactive”.
For the compound `Cc1nc(N2CCOCC2)c2nc(-c3ccccc3)n(CCCN(C)C)c2n1`, the Potency result was “inactive”.
Regarding `Cc1c(P(=S)(c2ccccc2)c2ccccc2)[n+]2ccccc2n1CCCCc1ccccc1`, the Potency entry was “inactive”.
For `CC(C)Nc1nc(C#N)nc(Nc2ccccc2)n1`, the Potency result was “inactive”.
For the compound `CCOC(=O)c1cccc(NC(=O)Nc2nnc(-c3ccncc3)s2)c1`, the Potency result was “inactive”.
For `Cc1ccc(S(=O)(=O)Nc2ccc(C(=O)Nc3nc(-c4ccc(Cl)cc4)cs3)cc2)cc1`, the Potency entry was “inactive”.
With `Cc1cnccc1-c1nc(Nc2ccc(F)c(F)c2)c2ccccc2n1`, the Potency result is “inactive”.
For the compound `COc1cc(F)c(S(=O)(=O)N2CCCN(S(=O)(=O)c3ccc(N)cc3)CC2)c(F)c1`, the Potency entry was “inactive”.
As to `Cc1ccc(-c2ccc(CNc3nc(-c4ccccc4C(C)C)nc4ccccc34)cc2)cn1`, the Potency entry was “inactive”.
In the case of `CCCn1c(C)nc2c(N(CCN(CC)CC)CCN(CC)CC)nc(C)nc21`, the Potency entry was “inactive”.

These data come from PubChem BioAssay (NCATS).
